Test [1] is described as follows: antimalarial activity against Dd2 strain (AID 2302;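 active means growth inhibition above 50% at the single 2 µM test dose, taken to imply half-maximal potency below 2 µM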;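 further: 0% = DMSO untreated growth and 100% = chloroquine plus artemisinin killed control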). As to conditions: P. falciparum Dd2 in RBCs, LDH growth readout, 72 h; at 2 µM; hits give high values.
Test [2] in a line: HepG2 cytotoxicity, primary screen, cytotoxicity control for P. falciparum antimalarial project, cell-based, ATP luminescence (AID 2303;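 active means inhibition above 50%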;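 further: 0% = DMSO wells and 100% = digitonin-killed cells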). As to conditions: HepG2 viability, 24-48 h, at 10 µM, hits give high values.
Test [3] deals with L-lactate dehydrogenase (Plasmodium falciparum (isolate CDC / Honduras)) (UniProt Q27743). Description: PfLDH activity inhibition – cell lysate, 3D7 strain, counter-screen for P. falciparum growth inhibition project (AID 2304).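 Further: 0% = vehicle and 100% = reference inhibitor.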 As to conditions: P. falciparum 3D7 crude extract, LDH APAD/NBT absorbance; at 2 µM; hits give high values.
L-lactate dehydrogenase (Plasmodium falciparum (isolate CDC / Honduras)), sequence (Q27743 whole entry, looked up): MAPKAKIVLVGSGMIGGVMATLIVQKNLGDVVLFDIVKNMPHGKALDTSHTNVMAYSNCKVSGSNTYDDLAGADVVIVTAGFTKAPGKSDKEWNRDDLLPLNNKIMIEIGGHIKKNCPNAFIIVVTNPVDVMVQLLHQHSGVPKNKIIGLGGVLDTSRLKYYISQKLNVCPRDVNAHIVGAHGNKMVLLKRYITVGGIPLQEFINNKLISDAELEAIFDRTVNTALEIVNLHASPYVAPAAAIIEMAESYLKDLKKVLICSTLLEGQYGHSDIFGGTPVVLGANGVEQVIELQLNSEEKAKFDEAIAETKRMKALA
A short description of test [4]: inhibition of 3D7 malaria parasite growth – strain 3D7 (AID 2306).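 Further: 0% = DMSO wells and 100% = chloroquine plus artemisinin control wells.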 As to conditions: P. falciparum 3D7 erythrocytic growth, LDH absorbance, 72 h; at 2 µM; hits give high values.
Test [5] has as its target Calcium-dependent protein kinase 1 (Plasmodium falciparum (isolate 3D7)) (UniProt P62344). In words: PfCDPK1 kinase inhibitors, biochemical, TCAMS library (AID 1159585; cut-off not given, nearly all actives have IC50 up to about 0.98 µM;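 further: inhibitors leave more ATP so luminescence rises with inhibition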). As to conditions: recombinant PfCDPK1, Kinase-Glo ATP depletion luminescence. (In general: In Kinase-Glo more light means more ATP remaining.)
Test [6] concerns the target Plasmodium falciparum protein kinase 6 (PK6, PF3D7_1337100) (UniProt Q8IDW1). In words: PfPK6 kinase inhibitors, biochemical, TCAMS library (AID 1159586). As to conditions: recombinant PfPK6, Kinase-Glo ATP depletion luminescence.
Test [7] has as its target Protein kinase 7 (PK7), Plasmodium falciparum 3D7 (PF3D7_0213400) (UniProt Q7YTF7). In words: inhibition of Plasmodium PK7 catalytic activity – biochemical, TCAMS antimalarial set, Kinase-Glo luminescence (AID 1159587). As to conditions: recombinant PfPK7, Kinase-Glo ATP depletion luminescence.
The target of test [8] is Calcium-dependent protein kinase 4 (Plasmodium falciparum (isolate 3D7)) (UniProt Q8IBS5). Description: PfCDPK4 kinase inhibitors, biochemical, TCAMS library (AID 1159588; cut-off not given, nearly all actives have IC50 up to about 0.91 µM). As to conditions: recombinant PfCDPK4, Kinase-Glo ATP depletion luminescence.
Calcium-dependent protein kinase 4 (Plasmodium falciparum (isolate 3D7)), sequence (Q8IBS5 whole entry, looked up): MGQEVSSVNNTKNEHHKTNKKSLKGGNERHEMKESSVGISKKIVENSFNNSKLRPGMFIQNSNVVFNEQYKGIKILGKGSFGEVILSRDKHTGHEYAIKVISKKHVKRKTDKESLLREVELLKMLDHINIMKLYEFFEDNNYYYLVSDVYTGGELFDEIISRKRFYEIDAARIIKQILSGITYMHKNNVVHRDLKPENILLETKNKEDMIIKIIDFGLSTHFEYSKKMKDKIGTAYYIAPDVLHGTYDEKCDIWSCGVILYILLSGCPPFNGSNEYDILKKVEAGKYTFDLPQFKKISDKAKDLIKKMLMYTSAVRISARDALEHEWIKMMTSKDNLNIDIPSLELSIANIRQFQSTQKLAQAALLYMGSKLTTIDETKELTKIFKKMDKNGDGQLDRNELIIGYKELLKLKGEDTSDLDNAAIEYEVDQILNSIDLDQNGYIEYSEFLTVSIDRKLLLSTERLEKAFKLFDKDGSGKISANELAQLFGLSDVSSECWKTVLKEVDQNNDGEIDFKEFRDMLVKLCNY

Values without a mark were called inactive. For part of these data: Results with a measured potency or affinity are listed apart. Activity calls are given as the source filed them. Unless noted, how the calls were made is not given here.

The text below walks through data of PubChem BioAssay.

What is called inhibition is the drop in the measured response relative to a control, in per cent.

Protein kinase 7 (PK7), Plasmodium falciparum 3D7 (PF3D7_0213400), sequence (Q7YTF7 1-343): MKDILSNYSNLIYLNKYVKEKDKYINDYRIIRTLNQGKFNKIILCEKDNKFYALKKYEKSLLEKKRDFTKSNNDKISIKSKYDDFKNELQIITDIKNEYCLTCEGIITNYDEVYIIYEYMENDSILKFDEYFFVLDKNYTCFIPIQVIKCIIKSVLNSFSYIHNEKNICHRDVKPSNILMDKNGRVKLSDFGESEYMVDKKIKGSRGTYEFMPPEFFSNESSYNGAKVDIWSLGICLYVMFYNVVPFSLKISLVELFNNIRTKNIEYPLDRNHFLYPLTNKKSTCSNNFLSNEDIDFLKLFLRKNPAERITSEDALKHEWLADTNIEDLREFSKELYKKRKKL
Calcium-dependent protein kinase 1 (Plasmodium falciparum (isolate 3D7)), sequence (P62344 whole entry, looked up): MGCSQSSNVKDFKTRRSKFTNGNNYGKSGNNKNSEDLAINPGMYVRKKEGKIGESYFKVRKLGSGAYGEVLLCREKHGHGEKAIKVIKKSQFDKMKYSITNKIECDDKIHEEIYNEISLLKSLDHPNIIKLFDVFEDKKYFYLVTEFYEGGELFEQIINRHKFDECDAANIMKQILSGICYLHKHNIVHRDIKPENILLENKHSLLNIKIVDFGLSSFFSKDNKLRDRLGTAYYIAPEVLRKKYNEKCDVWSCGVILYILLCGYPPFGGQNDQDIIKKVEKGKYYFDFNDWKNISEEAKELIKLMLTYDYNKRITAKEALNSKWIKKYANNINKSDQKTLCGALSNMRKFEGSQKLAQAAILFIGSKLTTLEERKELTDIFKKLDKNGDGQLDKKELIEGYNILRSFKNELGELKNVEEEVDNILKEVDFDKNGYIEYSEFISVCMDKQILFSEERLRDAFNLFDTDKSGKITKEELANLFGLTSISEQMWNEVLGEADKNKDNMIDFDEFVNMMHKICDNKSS
Plasmodium falciparum protein kinase 6 (PK6, PF3D7_1337100), sequence (Q8IDW1 1-305): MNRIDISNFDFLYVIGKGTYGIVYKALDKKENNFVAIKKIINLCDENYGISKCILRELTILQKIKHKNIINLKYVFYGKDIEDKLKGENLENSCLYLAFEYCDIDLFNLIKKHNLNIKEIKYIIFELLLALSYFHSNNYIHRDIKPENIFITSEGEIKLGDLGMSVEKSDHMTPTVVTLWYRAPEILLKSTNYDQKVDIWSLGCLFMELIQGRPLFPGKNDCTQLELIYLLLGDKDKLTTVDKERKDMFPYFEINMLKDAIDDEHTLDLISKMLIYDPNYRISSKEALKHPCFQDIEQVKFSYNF

`CCOC(=O)c1ccc(NC(=O)Nc2cccc(-c3cccc(-c4nc5c(C)cccc5[nH]4)c3)c2)cc1`: the figures for the growth inhibition in test [1] and in test [4] were 99% (active) and 100% (active), respectively. The inhibition in test [2] was 37%; in test [3] it was 0%. The result in test [5], in test [6], in test [7] and in test [8] was inactive.

Consider `COc1nc2c(CCN3CCC(NCc4ccc5c(c4)NC(=O)CO5)CC3)c(Cl)cnc2cc1F`, for which the growth inhibition in test [1] is 21%; in test [4], 99% (active). The inhibition is 15% in test [2] and 6% in test [3]. Besides, the outcome in test [5], in test [6], in test [7] and in test [8] was inactive.

On to `COc1ccc2nc(NC3=NC4(c5ccccc5)N=C(Nc5nc6ccc(OC)cc6[nH]5)NC4(c4ccccc4)N3)[nH]c2c1` (stereo not drawn), for which the growth inhibition in test [1] is 85% (active); in test [4] it was 100% (active). Besides, the inhibition in test [2] was -5%; in test [3] it was -6%. In addition, the outcome in test [5], in test [6], in test [7] and in test [8] was inactive.

With `CCN(CC)C(=S)N=Nc1c(O)[nH]c2c(C)cccc12`, the growth inhibition in test [1] is 69% (active); in test [4], 94% (active). Further, the inhibition in test [2] was 28%; in test [3], 3%. Besides, the outcome in test [5], in test [6], in test [7] and in test [8] was inactive.

As to `CCN(CC)CCCNc1c2ccccc2nc2ccccc12`, the figures for the growth inhibition in test [1] and in test [4] were 0% and 100% (active), respectively. The inhibition was 17% in test [2] and -1% in test [3]. Moreover, the outcome in test [5], in test [6], in test [7] and in test [8] was inactive.

As to `O=C([C@H]1C[C@@H]1c1ccccc1)N(Cc1ccc(-c2ccc(CNCCc3ccccc3)cc2)cc1)C1CCNCC1`, the growth inhibition in test [1] was 39%; in test [4] it was 96% (active). The inhibition in test [2] is 36%; in test [3], -5%. Also, the result in test [5], in test [6], in test [7] and in test [8] was inactive.

As to `c1ccc2[nH]c(-c3ccc(-c4ccc(CNCC5CCCO5)cc4)s3)nc2c1` (stereo not drawn), the growth inhibition in test [1] was 87% (active); in test [4], 101% (active). The inhibition in test [2] is 27%; in test [3], 4%. Further, the result in test [5], in test [6], in test [7] and in test [8] was inactive.

Regarding `COc1cc(NCCCCCNc2cc(Cl)nc3ccccc23)nc2ccccc12`, the growth inhibition is 54% (active) in test [1] and 103% (active) in test [4]. In addition, the inhibition in test [2] was 17%; in test [3] it was -3%. In addition, the result in test [5], in test [6], in test [7] and in test [8] was inactive.

Regarding `COCCNCc1ccc(-c2cccc(CN(C(=O)NCCc3ccccc3)C3CCN(Cc4ccccc4)CC3)c2)cc1`, the figures for the growth inhibition in test [1] and in test [4] were 90% (active) and 88% (active), respectively. For the same compound, the inhibition in test [2] was 25%; in test [3] it was -4%. Besides, the outcome in test [5], in test [6], in test [7] and in test [8] was inactive.

Regarding `CN1CCC(NCc2cccc(-c3ccc(S(=O)(=O)NCc4ccccc4)c(F)c3)c2)CC1`, the growth inhibition in test [1] and in test [4] was 99% (active) throughout. Further, the inhibition in test [2] was 94% (active); in test [3], -8%. Besides, the result in test [5], in test [6], in test [7] and in test [8] was inactive.

For the compound `COc1cc(O)c2c(=O)c(OC)c(-c3cccc(Cl)c3OCC(=O)O)oc2c1OC`, the growth inhibition is -2% in test [1] and 100% (active) in test [4]. The figures for the inhibition in test [2] and in test [3] were -6% and -1%, respectively. Also, the outcome in test [5], in test [6], in test [7] and in test [8] was inactive.

For `CC(C)(C)c1ccc(S(=O)(=O)Nc2ccccc2Cn2nc(N3CCNCC3)ccc2=O)cc1`, the growth inhibition was 97% (active) in test [1] and 98% (active) in test [4]. The inhibition in test [2] is -5%; in test [3] it was 2%. Also, the result in test [5], in test [6], in test [7] and in test [8] was inactive.

On to `Cc1cc(NC2CCN(CC3CCCCC3)C2)nc(Nc2ccc(Cl)cc2)n1` (stereo not drawn), for which the growth inhibition in test [1] is 83% (active); in test [4], 98% (active). Also, the inhibition in test [2] was 26%; in test [3], -2%. Besides, the outcome in test [5], in test [6], in test [7] and in test [8] was inactive.

Take `O=C(Cc1ccccc1)NC(c1ccc(Cl)cc1)c1ccc2cccnc2c1O` (stereo not drawn): the growth inhibition in test [1] was 64% (active); in test [4] it was 93% (active). In addition, the inhibition was 50% (active) in test [2] and -2% in test [3]. In addition, the result in test [5], in test [6], in test [7] and in test [8] was inactive.

Consider `COc1cccc2c(NN=Cc3ccc([N+](=O)[O-])cc3)ccnc12`, for which the growth inhibition in test [1] is 16%; in test [4] it was 92% (active). For the same compound, the inhibition in test [2] is 25%; in test [3], -3%. Besides, the outcome in test [5], in test [6], in test [7] and in test [8] was inactive.

With `COc1ccc2nccc([C@@H](O)CN3CCC(NCc4ccc5c(c4)OCCO5)CC3)c2c1`, the figures for the growth inhibition in test [1] and in test [4] were 92% (active) and 101% (active), respectively. In addition, the inhibition was 9% in test [2] and -4% in test [3]. Further, the outcome in test [5], in test [6], in test [7] and in test [8] was inactive.

Turning to `COc1ccc(-c2nc(NC(=O)CS(=O)(=O)c3ccccc3)sc2C)cc1`, the figures for the growth inhibition in test [1] and in test [4] were 82% (active) and 99% (active), respectively. Further, the inhibition in test [2] is 7%; in test [3], -9%. The result in test [5], in test [6], in test [7] and in test [8] was inactive.

On to `Cc1cccc2[nH]c(-c3ccc(-c4cccc(CN5CCCC(O)C5)c4)s3)nc12` (stereo not drawn), for which the growth inhibition was 18% in test [1] and 95% (active) in test [4]. In addition, the inhibition in test [2] was 13%; in test [3], 2%. Also, the outcome in test [5], in test [6], in test [7] and in test [8] was inactive.

Turning to `COc1cc2nc(N[C@@H](CO)c3ccccc3)nc(NCc3ccccc3)c2cc1OC`, the growth inhibition in test [1] is 71% (active); in test [4], 101% (active). Also, the inhibition in test [2] is 6%; in test [3], 1%. In addition, the outcome in test [5], in test [6], in test [7] and in test [8] was inactive.

On to `CN1CCN(CCCNCc2ccccc2-c2cccc(CNCc3ccc4c(c3)OCO4)c2)CC1`, for which the values for the growth inhibition in test [1] and in test [4] were 7% and 102% (active), respectively. The inhibition in test [2] is 34%; in test [3] it was -1%. Moreover, the outcome in test [5], in test [6], in test [7] and in test [8] was inactive.

On to `O=S(=O)(Nc1cccc(CCN2CCCCC2CCN2CCCC2)c1)c1cccc2ccccc12` (stereo not drawn), for which the growth inhibition was 6% in test [1] and 97% (active) in test [4]. Moreover, the inhibition is 23% in test [2] and 3% in test [3]. Moreover, the result in test [5], in test [6], in test [7] and in test [8] was inactive.
